From PubChem BioAssay
An excerpt weighted towards active compounds, which were near 4.1% of everything screened.
hcDAF-12 act = H. contortus DAF-12 activation, primary screen; HEK293 hcDAF-12 lit1-tk-luc reporter, luminescence; 0% DMSO, 100% Δ7-dafachronic acid; activation, % at 6.8 µM; hit rate 1.4% among 370,000; AID 652067;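 active = activation above the mean of all tested compounds plus 3 SD, cut at about 5.5% in these data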;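 also: 100% = response to 3 µM Δ7-dafachronic acid high control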
hgDAF-12 ag = agonists of H. glycines DAF-12 nuclear receptor; hit rate 1.8% among 370,000; HEK293 GAL4-hgDAF12 UAS-luciferase reporter, agonist luminescence; normalized to butyrate control; AID 687014; activation, % at 6.8 µM;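 active = activation above a cutoff set at the mean of all screened compounds plus 3 SD, cut at about 10% in these data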;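 also: 0% = DMSO wells and 100% = sodium butyrate wells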
DAX1 inh-1 = blocks DAX1 repression of SF-1 activated StAR promoter | HEK293T StAR-luciferase reporter, SF-1/DAX-1 repression relief | inhibition, % at 6.8 µM | hit rate 1.1% among 370,000 | AID 652010;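 active = inhibition above the mean over all tested compounds plus 3 SD, cut at about 3.6% in these data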;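 also: 0% = DAX-1 cells with DMSO and 100% = cells lacking DAX-1 with DMSO; higher inhibition means more luminescence from relief of DAX-1 repression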
ssDAF-12 act = activates DAF-12 receptor from parasite S. stercoralis; HEK293 ssDAF-12/GRIP1 lit1-tk-luc reporter, luminescence; % of 3 µM dafachronic acid response; activation, % at 6.8 µM; hit rate 1% among 370,000;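 active = activation above the mean over all tested compounds plus 3 SD, cut at about 0.9% in these data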;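 also: 0% = DMSO-only wells and 100% = 3 µM delta7-dafachronic acid wells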
DAX1 inh-2 = NR0B1 (DAX1) inhibition; inhibition, % at 6.75 µM; AID 504766; hit rate 0.99% among 340,000; HEK293 Gal4-DAX1 luciferase reporter, luminescence; P51843;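 active = inhibition above the mean over all tested compounds plus 3 SD, cut at about 4.2% in these data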;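 also: 0% = DAX1-transfected cells with DMSO and 100% = empty-vector control cells with DMSO; inhibition shows as a rise in luminescence from relieved DAX1 repression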
Target sequence (P51843 207-470 limits assumed): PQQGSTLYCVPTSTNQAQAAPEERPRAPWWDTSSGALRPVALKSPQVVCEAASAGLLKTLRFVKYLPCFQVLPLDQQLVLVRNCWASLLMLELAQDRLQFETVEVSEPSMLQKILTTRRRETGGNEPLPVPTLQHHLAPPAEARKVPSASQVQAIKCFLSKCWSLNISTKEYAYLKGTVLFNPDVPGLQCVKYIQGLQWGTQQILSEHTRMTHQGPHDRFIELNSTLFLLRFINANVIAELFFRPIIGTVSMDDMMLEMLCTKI
hgDAF12 ag = confirmation of H. glycines DAF-12 agonists | shares compounds with hgDAF-12 ag | HEK293 GAL4-hgDAF12 luciferase reporter, agonist mode; percent of butyrate response | activation, % at 6.8 µM | hit rate 80% among 3,300 | AID 743050;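 active = mean activation over triplicate wells above the hit cutoff derived from the earlier primary screen, cut at about 11% in these data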;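 also: 0% = DMSO low control and 100% = 2 mM sodium butyrate high control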
LXRb DAF12 ctr = activates human LXR-beta, counter-screen for DAF-12 agonists; activation, % at 6.8 µM; 3,300 tested, under 10 active; AID 743051; shares compounds with hgDAF-12 ag; HEK293 Gal4-LXR luciferase reporter, 24 h;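 active = mean activation of the triplicate above a set limit carried over from the primary screen, none filed active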
* = called active by the depositor; · = no result given.

SMILES	hcDAF-12 act	hgDAF-12 ag	DAX1 inh-1	ssDAF-12 act	DAX1 inh-2	hgDAF12 ag	LXRb DAF12 ctr
Cc1ccc(CNC(=O)C2CCCN(c3cnccn3)C2)cc1 (stereo not given)	0.3	-1.8	-0.5	-1.4	0.2	·	·
COc1ccc(NC(=O)C(C)N=C2NS(=O)(=O)c3ccccc32)cc1S(N)(=O)=O (stereo not given)	1.2	15.0*	2.2	-0.9	1.0	-1.6	0.0
O=C(Nc1ccnn1C1CCNCC1)c1ccc2c(c1)OCO2	-0.4	-1.3	-0.8	-1.1	-0.1	·	·
CC(C)CNC(=O)c1cccc(NC(=O)c2ccc(NC(=O)c3ccco3)cc2)c1	-4.6	-4.5	0.0	-1.6	-2.2	·	·
Oc1cccc(/C=N\Nc2nncc(-c3ccccc3)n2)c1	2.6	15.6*	1.4	-0.5	0.8	11.7*	0.5
Nc1ccc2c(c1)Cc1cc(N)c(Cl)cc1-2	3.9	15.2*	2.5	-0.5	3.0	12.1*	0.4
CN(C)c1ccc(-c2cc(NC=O)c3ncc(-c4ccc(F)c(Cl)c4)n3c2)cc1	-1.2	1.2	-0.6	-1.3	·	·	·
COC(=O)c1[nH]c2ccccc2c1NC(=O)CNC1CCCCC1	-0.5	-3.6	-1.9	-1.4	-1.2	·	·
CC1CCc2c(C(=O)Nc3nccs3)csc2C1 (stereo not given)	-0.4	8.0	0.4	-1.3	-0.6	·	·
Cc1c(NC(=O)CSc2ncnc3c2cnn3-c2ccccc2)c(=O)n(-c2ccccc2)n1C	-2.2	-0.2	-3.5	-0.7	-1.5	·	·
C/C(=N\NC(=O)c1cccs1)C(C)(C)C	1.4	17.7*	2.8	-0.8	1.9	1.2	0.1
Cc1ccc(Nc2cc(C)c3c(O)cccc3n2)cc1C	4.1	14.7*	1.4	-0.3	1.5	15.0*	0.6
O=c1c(-c2ccc3c(c2)OCCO3)coc2cc(OC3OC(CO)C(O)C(O)C3O)ccc12 (stereo not given)	5.8*	16.8*	3.6	0.3	1.2	14.1*	1.1
COc1ccc(NC(=O)Nc2nc3c(s2)CCCC3)cc1	4.3	19.1*	3.4	-0.1	3.1	15.8*	0.7
CCOc1cc(C(N)=O)cc(Br)c1OCc1ccccc1	0.0	3.3	-0.1	-0.9	0.5	·	·
O=C(NCc1ccc(F)cc1)c1cc(C2CCCN(S(=O)(=O)c3ccccc3)C2)on1 (stereo not given)	-1.7	-1.9	-1.5	-1.4	·	·	·
CCOC(=O)c1ccc(NC(=O)C2CC3CCC2C3)cc1 (stereo not given)	6.5*	14.0*	3.0	0.1	·	16.7*	1.0
CC1CCc2c(C(=O)NCc3ccccn3)csc2C1 (stereo not given)	3.7	17.0*	2.1	-1.4	0.8	7.3	0.2
Cc1ccc(-n2c(SCC(=O)Nc3ccc(S(=O)(=O)Nc4cc(C)nc(C)n4)cc3)nnc2-c2ccc(C(C)(C)C)cc2)cc1	-2.0	-0.9	-1.5	-1.4	·	·	·
CC(=O)N1CCC(C(=O)Nc2cc(S(=O)(=O)N3CCCCC3)ccc2C)CC1	-0.7	2.0	0.4	-0.4	-0.3	·	·
CC1CCc2c(C(=O)Nc3ccccn3)csc2C1 (stereo not given)	3.0	17.2*	2.9	-0.3	2.6	11.6*	0.5
CCCNC(=O)c1cc(-c2ccco2)on1	4.1	47.4*	0.0	-0.8	1.9	36.9*	0.3
CCN1CNC(=S)N(CCc2ccccc2)C1	0.6	-0.4	0.2	-1.3	-0.5	·	·
COc1cccc(NS(=O)(=O)NC(=O)c2c[nH]c3ccccc23)c1	0.5	1.1	-0.1	-1.1	0.1	·	·
Cc1cc(C(=O)CSc2nc3ccc(Cl)cc3[nH]2)c(C)n1Cc1ccco1	-0.9	-0.2	-0.9	0.0	0.3	·	·
SMILES	hcDAF-12 act	hgDAF-12 ag	DAX1 inh-1	ssDAF-12 act	DAX1 inh-2	hgDAF12 ag	LXRb DAF12 ctr
CC(=O)Nc1cc(F)c2c(c1F)Cc1cc(F)ccc1-2	3.4	16.4*	1.8	0.2	3.4	11.8*	0.3
Fc1ccc(-c2nnc(-c3ccc(Cl)cc3)o2)cc1	1.6	7.8	1.8	-0.3	1.2	·	·
Cc1ccc(SCc2nc3ccccc3[nH]2)cc1	1.0	13.8*	1.6	-1.1	2.6	11.5*	0.5
Cc1ccc(-c2nc(-c3ccncc3)no2)cc1C	2.3	17.6*	1.8	0.5	4.0	18.6*	0.9
Fc1cc(Cl)cc2ccc(-c3ccccc3)nc12	2.9	15.2*	1.7	0.8	·	8.9	0.2
O=C(NCC1CCCO1)Nc1cccc(Cl)c1 (stereo not given)	-0.3	1.4	0.8	-0.8	0.2	·	·
Cc1ccc(C(=O)c2c3ccc(C(F)(F)F)cc3[n+]([O-])n2CCCC(N)=O)cc1	2.6	0.3	0.3	-1.0	0.7	·	·
CCCCNC(=O)C[C@@H]1C(=O)N(Cc2ccc(OC)cc2)/C2=C/CCCCC[C@@]21C(=O)OCC	1.3	5.1	0.4	-1.8	·	·	·
CCn1ccc(C(=O)NC2=NCCS2)n1	0.7	7.4	1.7	0.6	0.3	·	·
CCOC(=O)N/N=C/c1cn(CCCOc2ccccc2)c2ccccc12	-0.6	5.8	0.1	-1.1	-2.1	·	·
O=C(Nc1csc([N+](=O)[O-])c1)Nc1ccccc1Cl	-0.9	1.5	-0.5	-1.5	1.6	·	·
C/C(C=NNC(=O)CSc1nc2ccccc2n1C)=C\c1ccccc1	-0.8	0.2	-1.1	-1.3	·	·	·
O=C(N[C@@H](Cc1cccnc1)C(=O)N1CCC[C@H]1C(=O)NC1CCCC1)c1cccs1	-0.8	-2.7	-1.5	-0.3	·	·	·
Cc1ccc2nc(-c3ccc(NC(=O)CSc4nnc(-c5cc(-c6ccc(F)cc6)n[nH]5)n4N)cc3)sc2c1	1.7	16.2*	3.0	0.8	·	14.8*	0.6
CCOc1ccc(OCc2cccc(C(=O)Nc3ccc(CN4CCCCC4)cc3)c2)cc1	4.0	18.4*	1.5	-0.1	-3.1	19.2*	0.7
COc1ccc(-c2cc(=O)c3c(O)cc(O)cc3o2)cc1	0.3	13.3*	4.1*	-0.6	1.1	14.7*	0.8
CCN(CC)S(=O)(=O)c1ccc(OCC(=O)NC(=O)Cc2ccccc2)c([N+](=O)[O-])c1	-2.1	-1.5	-0.6	-0.6	1.6	·	·
O=C(Nc1nc(-c2nc3ccccc3s2)cs1)c1ccco1	2.4	18.9*	4.5*	0.3	1.0	7.4	0.4
COc1cc(C(=O)NCCC2=CCCCC2)cc(OC)c1OC	-2.0	-1.6	0.1	-2.0	0.6	·	·
Fc1ccccc1CSc1ccc(-c2ccco2)nn1	2.1	16.5*	4.1*	-0.3	3.5	15.2*	0.7
O=C(c1cccc(F)c1)N1CCCC(c2nc(-c3cccs3)no2)C1 (stereo not given)	-2.2	-0.7	-0.3	-0.8	·	·	·
c1ccc(CSc2ccc(-c3ccco3)nn2)cc1	1.0	15.2*	1.9	0.0	1.4	14.8*	0.7
